17 molecules from ChEMBL document CHEMBL1961873, “Compounds: GSK PKIS; Assays: Nanosyn kinase panel” (2012) can be followed below.

Experiment [1] concerns Epidermal growth factor receptor (Homo sapiens), P00533 [T790M]. As to conditions: at 1 µM.
Experiment [2] deals with Epidermal growth factor receptor (Homo sapiens), P00533 [L858R,T790M]. To be noted: at 0.1 µM.
For experiment [3] the test system is unchanged. To be noted: at 1 µM.
Experiment [4] concerns the target Ephrin type-A receptor 2 (Homo sapiens) (UniProt P29317). To be noted: at 0.1 µM.
Experiment [5] has the same target. To be noted: at 1 µM.
For experiment [6], the target named is T1, Ephrin type-A receptor 3 (Homo sapiens) (UniProt P29320).
T1 sequence (whole entry): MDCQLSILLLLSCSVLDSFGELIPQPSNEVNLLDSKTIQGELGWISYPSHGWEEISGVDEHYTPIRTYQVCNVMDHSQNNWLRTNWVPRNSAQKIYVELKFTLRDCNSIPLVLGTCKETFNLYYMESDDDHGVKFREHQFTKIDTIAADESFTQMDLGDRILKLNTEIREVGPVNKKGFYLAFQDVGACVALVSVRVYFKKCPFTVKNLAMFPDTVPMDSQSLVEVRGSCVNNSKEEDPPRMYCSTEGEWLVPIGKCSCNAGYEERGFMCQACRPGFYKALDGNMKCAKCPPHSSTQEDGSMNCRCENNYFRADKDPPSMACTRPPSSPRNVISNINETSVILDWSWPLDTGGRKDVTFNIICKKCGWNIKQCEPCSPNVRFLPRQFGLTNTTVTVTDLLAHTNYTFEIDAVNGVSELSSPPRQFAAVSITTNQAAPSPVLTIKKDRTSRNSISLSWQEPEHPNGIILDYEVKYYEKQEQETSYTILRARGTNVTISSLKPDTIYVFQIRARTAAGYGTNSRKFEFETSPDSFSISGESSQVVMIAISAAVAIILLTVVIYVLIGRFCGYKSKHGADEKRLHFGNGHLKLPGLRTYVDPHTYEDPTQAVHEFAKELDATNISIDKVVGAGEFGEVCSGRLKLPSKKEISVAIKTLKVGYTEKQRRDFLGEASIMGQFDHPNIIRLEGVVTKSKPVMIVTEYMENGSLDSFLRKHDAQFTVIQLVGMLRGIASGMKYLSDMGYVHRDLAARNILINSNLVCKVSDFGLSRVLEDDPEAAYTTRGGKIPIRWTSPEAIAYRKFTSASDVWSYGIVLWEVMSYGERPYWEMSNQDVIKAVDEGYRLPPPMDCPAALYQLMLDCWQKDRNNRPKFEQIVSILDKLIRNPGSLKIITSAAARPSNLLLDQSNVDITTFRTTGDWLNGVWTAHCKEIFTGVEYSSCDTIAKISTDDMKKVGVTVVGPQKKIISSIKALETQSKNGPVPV
To be noted: at 0.1 µM.

In experiment [7] the target is T1, Ephrin type-A receptor 3 (Homo sapiens). To be noted: at 1 µM.
For experiment [8], the target named is Ephrin type-A receptor 4 (Homo sapiens) (UniProt P54764). To be noted: at 0.1 µM.
The target is the same in experiment [9]. As to conditions: at 1 µM.
Experiment [10] concerns the target T2, Ephrin type-B receptor 2 (Homo sapiens) (UniProt P29323).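 Further: reported as mean inhibition of EPHB2, from the GSK PKIS dataset.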
T2 sequence (whole entry): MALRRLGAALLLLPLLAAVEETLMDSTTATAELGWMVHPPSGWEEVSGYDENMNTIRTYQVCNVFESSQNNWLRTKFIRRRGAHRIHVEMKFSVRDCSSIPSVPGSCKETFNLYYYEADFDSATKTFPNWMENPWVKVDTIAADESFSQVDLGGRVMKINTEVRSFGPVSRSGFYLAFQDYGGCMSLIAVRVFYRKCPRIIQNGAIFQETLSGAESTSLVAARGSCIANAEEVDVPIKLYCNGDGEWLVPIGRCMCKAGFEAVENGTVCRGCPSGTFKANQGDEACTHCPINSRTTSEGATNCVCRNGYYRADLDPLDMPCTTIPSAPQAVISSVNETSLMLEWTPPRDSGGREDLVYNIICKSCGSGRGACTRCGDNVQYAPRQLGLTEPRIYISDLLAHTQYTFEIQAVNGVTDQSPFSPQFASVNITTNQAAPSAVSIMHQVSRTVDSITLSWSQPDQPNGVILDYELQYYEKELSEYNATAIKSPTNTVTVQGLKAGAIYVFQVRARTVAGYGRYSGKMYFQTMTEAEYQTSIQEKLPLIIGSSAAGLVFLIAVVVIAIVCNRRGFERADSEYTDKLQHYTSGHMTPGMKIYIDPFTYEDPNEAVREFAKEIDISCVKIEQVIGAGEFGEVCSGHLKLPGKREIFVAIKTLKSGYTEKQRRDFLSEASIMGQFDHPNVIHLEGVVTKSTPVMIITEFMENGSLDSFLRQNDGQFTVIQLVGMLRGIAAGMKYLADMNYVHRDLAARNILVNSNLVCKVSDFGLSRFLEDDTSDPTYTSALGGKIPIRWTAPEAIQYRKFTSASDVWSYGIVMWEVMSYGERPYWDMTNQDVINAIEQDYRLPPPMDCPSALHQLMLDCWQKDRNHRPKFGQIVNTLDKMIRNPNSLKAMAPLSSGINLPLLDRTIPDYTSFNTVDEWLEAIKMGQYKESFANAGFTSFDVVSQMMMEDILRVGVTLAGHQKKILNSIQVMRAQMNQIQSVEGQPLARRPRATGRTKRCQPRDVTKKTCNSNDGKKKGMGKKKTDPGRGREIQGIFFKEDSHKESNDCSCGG
As to conditions: at 0.1 µM.

Structures are written as SMILES.

Sequence of Epidermal growth factor receptor (Homo sapiens), P00533 [L858R,T790M] (P00533 whole entry T790M/L858R, looked up): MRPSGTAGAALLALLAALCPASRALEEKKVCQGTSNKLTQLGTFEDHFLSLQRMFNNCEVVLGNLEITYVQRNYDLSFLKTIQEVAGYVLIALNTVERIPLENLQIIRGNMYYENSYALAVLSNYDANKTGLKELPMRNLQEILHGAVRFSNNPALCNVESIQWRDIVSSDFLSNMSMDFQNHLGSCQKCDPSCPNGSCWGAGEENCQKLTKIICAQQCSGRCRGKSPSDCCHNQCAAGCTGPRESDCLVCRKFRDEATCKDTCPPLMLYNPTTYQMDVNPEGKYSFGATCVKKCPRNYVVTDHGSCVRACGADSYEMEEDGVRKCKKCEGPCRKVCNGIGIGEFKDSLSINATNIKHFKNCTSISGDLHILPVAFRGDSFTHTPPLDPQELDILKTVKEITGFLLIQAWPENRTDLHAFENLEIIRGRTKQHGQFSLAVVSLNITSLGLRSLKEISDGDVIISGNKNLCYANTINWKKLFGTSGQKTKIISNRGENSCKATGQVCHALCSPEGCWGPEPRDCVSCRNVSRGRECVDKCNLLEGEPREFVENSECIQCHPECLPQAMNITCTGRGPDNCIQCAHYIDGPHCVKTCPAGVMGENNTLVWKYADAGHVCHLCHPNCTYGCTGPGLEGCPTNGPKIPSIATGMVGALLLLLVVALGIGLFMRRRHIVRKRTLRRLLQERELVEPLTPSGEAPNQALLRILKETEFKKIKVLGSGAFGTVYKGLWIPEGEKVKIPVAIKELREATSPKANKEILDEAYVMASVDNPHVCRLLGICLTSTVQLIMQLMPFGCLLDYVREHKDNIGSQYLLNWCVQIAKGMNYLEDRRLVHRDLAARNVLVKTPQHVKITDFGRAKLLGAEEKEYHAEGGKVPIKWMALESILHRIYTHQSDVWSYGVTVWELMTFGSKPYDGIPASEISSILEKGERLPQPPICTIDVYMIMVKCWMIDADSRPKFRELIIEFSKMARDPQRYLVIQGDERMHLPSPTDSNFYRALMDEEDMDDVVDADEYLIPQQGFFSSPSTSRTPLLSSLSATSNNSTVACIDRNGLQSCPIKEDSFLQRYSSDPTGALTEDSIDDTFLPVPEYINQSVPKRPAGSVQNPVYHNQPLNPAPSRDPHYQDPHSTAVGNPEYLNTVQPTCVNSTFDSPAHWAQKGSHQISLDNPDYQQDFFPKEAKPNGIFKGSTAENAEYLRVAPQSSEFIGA
Sequence of Ephrin type-A receptor 2 (Homo sapiens) (P29317 whole entry): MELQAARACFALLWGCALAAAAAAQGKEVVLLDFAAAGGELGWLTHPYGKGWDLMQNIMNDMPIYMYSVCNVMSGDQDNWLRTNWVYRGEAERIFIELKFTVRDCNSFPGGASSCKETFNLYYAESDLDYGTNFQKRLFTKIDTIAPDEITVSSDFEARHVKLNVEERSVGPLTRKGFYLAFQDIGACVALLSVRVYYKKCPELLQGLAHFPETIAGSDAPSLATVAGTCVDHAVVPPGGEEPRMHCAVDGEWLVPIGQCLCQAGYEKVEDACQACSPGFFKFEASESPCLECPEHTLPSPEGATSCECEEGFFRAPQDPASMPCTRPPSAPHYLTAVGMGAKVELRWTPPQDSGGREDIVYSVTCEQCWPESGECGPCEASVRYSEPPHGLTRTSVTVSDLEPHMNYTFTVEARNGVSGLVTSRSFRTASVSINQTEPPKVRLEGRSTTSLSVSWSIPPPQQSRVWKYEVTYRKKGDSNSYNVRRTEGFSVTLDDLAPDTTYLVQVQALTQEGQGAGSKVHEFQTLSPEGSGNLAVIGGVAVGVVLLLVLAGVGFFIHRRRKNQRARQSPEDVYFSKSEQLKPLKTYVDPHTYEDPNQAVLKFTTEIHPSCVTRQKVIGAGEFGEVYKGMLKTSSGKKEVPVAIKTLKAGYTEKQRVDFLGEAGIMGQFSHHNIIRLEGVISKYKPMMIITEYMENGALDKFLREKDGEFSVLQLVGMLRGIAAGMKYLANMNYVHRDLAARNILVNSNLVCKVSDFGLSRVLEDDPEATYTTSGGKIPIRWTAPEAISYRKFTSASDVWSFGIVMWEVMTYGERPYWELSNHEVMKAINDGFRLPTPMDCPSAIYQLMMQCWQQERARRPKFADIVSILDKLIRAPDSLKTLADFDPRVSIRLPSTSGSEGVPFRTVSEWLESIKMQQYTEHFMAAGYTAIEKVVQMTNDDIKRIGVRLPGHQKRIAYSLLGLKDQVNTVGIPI
Sequence of Epidermal growth factor receptor (Homo sapiens), P00533 [T790M] (P00533 whole entry T790M): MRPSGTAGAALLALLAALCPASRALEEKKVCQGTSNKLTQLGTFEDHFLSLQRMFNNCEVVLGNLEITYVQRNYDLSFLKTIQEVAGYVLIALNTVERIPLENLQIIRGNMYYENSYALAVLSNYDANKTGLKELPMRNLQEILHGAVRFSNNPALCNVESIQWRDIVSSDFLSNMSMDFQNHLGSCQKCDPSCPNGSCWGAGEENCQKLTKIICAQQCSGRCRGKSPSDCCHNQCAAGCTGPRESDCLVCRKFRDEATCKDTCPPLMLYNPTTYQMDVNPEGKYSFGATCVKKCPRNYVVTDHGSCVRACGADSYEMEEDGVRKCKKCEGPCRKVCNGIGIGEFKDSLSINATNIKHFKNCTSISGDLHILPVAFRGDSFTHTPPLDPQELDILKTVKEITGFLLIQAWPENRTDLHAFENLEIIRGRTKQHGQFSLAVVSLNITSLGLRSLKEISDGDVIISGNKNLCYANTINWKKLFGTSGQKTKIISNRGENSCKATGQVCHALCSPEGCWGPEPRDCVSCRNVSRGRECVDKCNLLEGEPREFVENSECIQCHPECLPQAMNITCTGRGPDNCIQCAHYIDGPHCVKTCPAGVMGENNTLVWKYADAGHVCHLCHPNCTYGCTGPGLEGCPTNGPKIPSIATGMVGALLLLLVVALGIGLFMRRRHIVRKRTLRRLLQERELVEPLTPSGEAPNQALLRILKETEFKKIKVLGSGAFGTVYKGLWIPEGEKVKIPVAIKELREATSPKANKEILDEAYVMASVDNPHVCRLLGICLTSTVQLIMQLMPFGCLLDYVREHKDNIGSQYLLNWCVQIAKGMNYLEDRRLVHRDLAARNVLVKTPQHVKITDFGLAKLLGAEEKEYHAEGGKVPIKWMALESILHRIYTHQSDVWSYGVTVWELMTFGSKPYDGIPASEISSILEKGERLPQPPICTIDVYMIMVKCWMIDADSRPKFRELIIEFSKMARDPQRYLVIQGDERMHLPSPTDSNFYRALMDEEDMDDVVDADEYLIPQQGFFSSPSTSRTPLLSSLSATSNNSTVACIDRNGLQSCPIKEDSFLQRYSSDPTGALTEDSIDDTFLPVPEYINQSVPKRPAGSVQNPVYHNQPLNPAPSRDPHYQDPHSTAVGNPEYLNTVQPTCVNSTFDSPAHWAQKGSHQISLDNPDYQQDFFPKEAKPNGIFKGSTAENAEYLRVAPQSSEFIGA
Sequence of Ephrin type-A receptor 4 (Homo sapiens) (P54764 whole entry): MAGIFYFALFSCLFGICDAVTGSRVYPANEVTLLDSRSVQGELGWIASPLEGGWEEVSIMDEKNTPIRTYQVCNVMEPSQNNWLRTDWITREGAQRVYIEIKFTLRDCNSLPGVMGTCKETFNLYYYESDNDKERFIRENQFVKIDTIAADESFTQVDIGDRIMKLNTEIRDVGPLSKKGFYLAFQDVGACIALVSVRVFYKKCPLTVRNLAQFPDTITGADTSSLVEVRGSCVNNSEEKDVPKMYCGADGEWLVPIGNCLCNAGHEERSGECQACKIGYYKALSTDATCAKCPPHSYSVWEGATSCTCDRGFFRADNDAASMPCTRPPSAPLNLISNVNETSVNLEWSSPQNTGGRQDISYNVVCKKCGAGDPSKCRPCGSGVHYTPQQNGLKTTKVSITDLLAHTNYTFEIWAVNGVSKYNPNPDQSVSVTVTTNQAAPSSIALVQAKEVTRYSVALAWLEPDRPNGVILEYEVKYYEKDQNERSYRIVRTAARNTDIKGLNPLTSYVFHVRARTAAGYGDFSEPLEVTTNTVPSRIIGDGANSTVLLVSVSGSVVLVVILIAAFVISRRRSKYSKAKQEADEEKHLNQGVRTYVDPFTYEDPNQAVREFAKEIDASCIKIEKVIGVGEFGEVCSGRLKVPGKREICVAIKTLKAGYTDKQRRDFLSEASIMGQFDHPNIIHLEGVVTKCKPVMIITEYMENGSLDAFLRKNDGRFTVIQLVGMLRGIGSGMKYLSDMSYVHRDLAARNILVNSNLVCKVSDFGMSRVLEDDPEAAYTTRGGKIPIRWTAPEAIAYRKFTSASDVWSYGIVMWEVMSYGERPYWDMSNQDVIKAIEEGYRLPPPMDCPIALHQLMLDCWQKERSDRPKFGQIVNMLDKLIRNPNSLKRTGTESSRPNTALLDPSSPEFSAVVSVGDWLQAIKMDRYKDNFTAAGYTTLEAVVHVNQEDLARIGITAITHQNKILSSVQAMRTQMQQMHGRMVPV

A word on the inhibition: it is the change of the read-out against control, counted positive when it falls. For the molecule `Cc1ccc(O)cc1Nc1ccnc2ccc(S(C)(=O)=O)cc12`, the inhibition stood at 7.86% in [1]; 4.88% in experiment [2]; 5.18% in experiment [3]; 91.3% in [4]; 95.7% in [5]; 92.2% in experiment [6]. In addition, the inhibition in experiment [7] turned out to be 81.5%; in experiment [8] it was 89.3%; in [9] it was 93.5%; in experiment [10], 83.6%.
Turning to `COc1cc2ncnc(Nc3ccc4c(cnn4Cc4ccccc4)c3)c2cc1OC`, the inhibition in experiment [1] was 36.2%; in [2], 1.03%; in experiment [3], 3.09%; in [4] it was -2.8%; in experiment [5] it was -2.26%; in experiment [6], 1.64%. Besides, the inhibition in [7] came out at 2.12%; in [8] it was 4.83%; in [9], 6.82%; in experiment [10] it was 4.85%.
For the molecule `N#Cc1c(NC(=O)c2ccccc2F)sc2c1CCCC2`, the inhibition in experiment [1] is -1.31%; in [2], -0.25%; in experiment [3] it was -0.34%; in experiment [4], -2.61%; in [5], -2.44%; in experiment [6] it was -3.2%. Besides, the inhibition is -1.65% in experiment [7], -3.04% in experiment [8], -0.99% in experiment [9] and -7.95% in experiment [10].
As for `NS(=O)(=O)c1ccc(N/N=C2\C(=O)Nc3ccc(Cl)cc32)cc1`, the inhibition in experiment [1] is 4.35%; in experiment [2], -0.89%; in experiment [3] it was 2.78%; in experiment [4] it was 1.86%; in experiment [5], 1.3%; in experiment [6], 4.83%. In addition, the inhibition is 4.35% in experiment [7], 7.66% in experiment [8], 12.2% in experiment [9] and 3.99% in experiment [10].
Take `NC(=O)c1sc(-n2cnc3ccccc32)cc1OCc1ccccc1Br`: the inhibition in [1] came out at 1.85%; in [2], 2.85%; in [3] it was 1.45%; in [4] it was 0.63%; in experiment [5], 0.39%; in [6], 1.18%. Also, the inhibition is 3.38% in experiment [7], 6.29% in experiment [8], 9.89% in experiment [9] and 5.64% in experiment [10].
As for `c1ccc(Nc2ncc(-c3ccccc3)o2)cc1`, the inhibition is 3.42% in [1]; -0.6% in experiment [2]; 3.56% in experiment [3]; 1.18% in experiment [4]; 0.47% in [5]; 3.55% in experiment [6]. The inhibition in experiment [7] is 4.8%; in experiment [8], 7.56%; in experiment [9] it was 12.1%; in experiment [10], 7.58%.
Regarding `COc1cccc(-n2nc(C)c3c(N/N=C(\C)c4ccncc4)ncnc32)c1`, the inhibition in experiment [1] was -1.56%; in experiment [2], -0.53%; in [3], -1.32%; in experiment [4] it was -1.68%; in experiment [5] it was -1.94%; in experiment [6] it was -0.57%. For the same molecule, the inhibition in experiment [7] stood at 2.37%; in experiment [8], 3.69%; in [9], 6.36%; in experiment [10] it was 2.52%.
`CN(C)c1cc2c(Nc3ccc4c(cnn4Cc4ccccc4)c3)ncnc2cn1`: the inhibition was 0.12% in [4]; 0.17% in [5]; 3.01% in [6]; 3.25% in experiment [7]; 6.93% in experiment [8]; 2.96% in [9]. Further, the inhibition in experiment [10] came to 2.52%.
In the case of `O=C1Nc2ccccc2/C1=C/Nc1ccc2[nH]c(=O)[nH]c2c1`, the inhibition in experiment [1] worked out at 7.07%; in [2], 4.62%; in [3], 3.05%; in experiment [4] it was 2.36%; in [5], 3.88%; in experiment [6] it was 5.7%. The inhibition in [7] was found to be 9.27%; in [8] it was 12.9%; in experiment [9] it was 16.3%; in experiment [10], 15.9%.
In the case of `[O-][S+]1CCN(Cc2ccc(-c3ccc4ncnc(Nc5ccc(OCc6ccccc6)c(Cl)c5)c4c3)o2)CC1`, the inhibition in experiment [4] was -3.15%; in experiment [5], -2.96%; in [6] it was -1.64%; in experiment [7] it was -1.69%; in experiment [8], 2.8%; in experiment [9] it was 3.82%. In addition, the inhibition in experiment [10] came to 6.04%.
With `CN(C)C(=O)O[C@@H]1CN[C@@H](C#Cc2cc3ncnc(Nc4ccc(OCc5cccc(F)c5)c(Cl)c4)c3s2)C1`, the inhibition in [4] is -0.17%; in experiment [5], 1.05%; in experiment [6] it was 5.64%; in experiment [7], 1.99%; in experiment [8], 1.85%; in experiment [9], -8.34%. Moreover, the inhibition in [10] was 0.71%.
Turning to `O=C1Nc2ccc(-c3cccnc3)cc2C1=Cc1cc(Br)c(O)c(Br)c1`, the inhibition was determined as 0.57% in experiment [1]; 2.96% in experiment [2]; 5.14% in experiment [3]; 2.12% in [4]; 0.76% in [5]; 4.82% in experiment [6]. For the same molecule, the inhibition in experiment [7] was 3.94%; in experiment [8] it was 3.36%; in experiment [9] it was 5.16%; in experiment [10], 7.83%.
`CN(C)CCCn1c(-c2nonc2N)nc2cnccc21`: the inhibition in experiment [1] was 4.68%; in experiment [2], -0.67%; in experiment [3], 3.5%; in experiment [4] it was 0.86%; in experiment [5], 0.27%; in experiment [6], 4.17%. Moreover, the inhibition in experiment [7] was 5.42%; in experiment [8], 4.85%; in [9] it was 3.54%; in experiment [10] it was 3.03%.
With `COC(=O)c1cncc(/C=C/c2c(C)cc(O)cc2C)c1`, the inhibition in [1] was found to be 4.21%; in [2], 0.04%; in experiment [3], 4.09%; in [4] it was 10.3%; in experiment [5], 40.2%; in [6], 7.42%. The inhibition was 16.2% in experiment [7], 19% in [8], 66.6% in experiment [9] and 15.3% in experiment [10].
Consider `FC(F)(F)c1ccc(-c2nn3ncccc3c2-c2ccnc(Nc3ccc4c(c3)OCCO4)n2)cc1`, for which the inhibition in [1] came out at 7.94%; in [2], 0.49%; in experiment [3] it was 10.3%; in [4] it was 4.63%; in experiment [5], 3.45%; in [6] it was 0.34%. The inhibition in [7] was determined as 2.49%; in experiment [8], 1.05%; in experiment [9], 21.2%; in [10], 3.69%.
As for `NS(=O)(=O)c1ccc(NC=C2C(=O)Nc3ccc4ncsc4c32)cc1`, the inhibition stood at 2.64% in experiment [1]; 3.17% in experiment [2]; 9.63% in [3]; 2.13% in experiment [4]; 7.25% in experiment [5]; 5.57% in experiment [6]. For the same molecule, the inhibition came out at 12.8% in experiment [7], 11.3% in experiment [8], 33.7% in [9] and 4.62% in [10].
As to `COc1cccc(-n2ncc3c(N/N=C/c4ccc(S(C)(=O)=O)cc4)ncnc32)c1`, the inhibition is 0.63% in experiment [1]; 0.79% in [2]; 5.78% in experiment [3]; -3.2% in experiment [4]; 1.45% in experiment [5]; -2.15% in experiment [6]. Further, the inhibition was -1.2% in experiment [7], 7.26% in experiment [8], 11.7% in experiment [9] and 5.46% in experiment [10].
